The text below walks through data of PubChem BioAssay (Tox21).

Test [1] concerns the target Aryl hydrocarbon receptor (Homo sapiens) (UniProt P35869). Briefly: qHTS assay to identify small molecule that activate the aryl hydrocarbon receptor (AhR) signaling pathway (AID 743085). Further: nearly all actives have a fitted effect of over 15% in size. Further: potency means the concentration at half of the fitted maximal effect.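 On activation: HG2L7.5c1 human HepG2 liver cells with stably integrated DRE-driven firefly reporter; series mostly up to about 70 µM.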 The procedure, abridged:
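Luminescence read-out: ONE-Glo reagent, 30 min at room temperature, in HG2L7.5c1 HepG2 reporter cells treated 24 h at 37C. Viability was measured beforehand by CellTiter-Fluor fluorescence after 30 min at 37C.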

Test [2] can be described thus: qHTS assay to identify small molecule antagonists of the peroxisome proliferator-activated receptor gamma (PPARg) signaling pathway - cell viability counter screen (AID 743194). Further: nearly all actives have a fitted effect of over 55% in size. Further: potency means the concentration at half of the fitted maximal effect. The method in brief: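 Viability was measured as CellTiter-Glo luminescence in GeneBLAzer PPARg UAS-bla HEK293H cells. These cells had been exposed 17 h at 37 C to compounds together with rosiglitazone at 50 nM final, with the beta-lactamase readout taken in the same wells.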

A short description of test [3]: qHTS assay for small molecule agonists of the antioxidant response element (ARE) signaling pathway - cell viability counter screen (AID 743203; calls by dose curve; further: nearly all actives have a fitted effect of over 55% in size; further: potency means the concentration at half of the fitted maximal effect). The method in brief: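 Luminescence read-out (CellTiter-Glo, 30 min at room temperature) measured cell viability in the same wells as the ARE beta-lactamase reporter. HepG2 ARE-bla cells were treated with compounds for 16 hrs at 37C/5% CO2.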

The nature of test [4]: qHTS assay to identify small molecule agonists of the peroxisome proliferator-activated receptor delta (PPARd) signaling pathway - cell viability counter screen (AID 743211). Further: nearly all actives have a fitted effect of over 55% in size. Further: potency means the concentration at half of the fitted maximal effect. The procedure, abridged: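 Read-out: CellTiter-Glo luminescence, 30 min RT, measured in the same wells as the beta-lactamase reporter. Cells: GeneBLAzer PPAR delta UAS-bla HEK293H, 3000 cells/well, compound exposure 17 h at 37C.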
In general terms: Quantitative high-throughput screening tests each substance at several concentrations.

A short description of test [5]: qHTS assay to identify small molecule antagonists of the peroxisome proliferator-activated receptor delta (PPARd) signaling pathway - cell viability counter screen (AID 743213). Further: nearly all actives have a fitted effect of over 50% in size. Further: potency means the concentration at half of the fitted maximal effect. The procedure, abridged:
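In this counter screen, HEK293H cells carrying a UAS-beta-lactamase reporter are co-treated with test compounds and 300 nM L165041 (final) for 17 h at 37 C; cell viability is quantified by CellTiter-Glo luminescence.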

The nature of test [6]: qHTS assay to identify small molecule antagonists of the farnesoid-X-receptor (FXR) signaling pathway - cell viability counter screen (AID 743221; active means well fitted cell-killing curve with a large enough effect in the repeat runs, not every such curve was filed as active; further: nearly all actives have a fitted effect of over 50% in size). The procedure, abridged:
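HEK 293T FXR-bla cells, 5 h pre-incubation; compound + CDCA 50 uM final, 16 h, 37 C; beta-lactamase FRET read first, then CellTiter-Glo luminescence, 30 min RT.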

The target of test [7] is Peroxisome proliferator-activated receptor gamma (Homo sapiens) (UniProt P37231). Briefly: qHTS assay to identify small molecule agonists of the peroxisome proliferator-activated receptor gamma (PPARg) signaling pathway (AID 743094; active means well fitted activation curve with a large enough effect in the signal ratio in the repeat runs, not every such curve was filed as active; the % refers to the signal ratio). The procedure, abridged:
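HEK293H PPARg-bla cells, 5 h settle at 37C/5% CO2; compound (DMSO) 17 h, 37C; B/G FRET substrate 1 h RT; fluorescence intensity read-out. qHTS format.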

Test [8] in a line: qHTS assay for small molecule activators of the heat shock response signaling pathway (AID 743210; active means well fitted activation curve with a large enough effect in the signal ratio in the repeat runs, with a control signal flat, not every such curve was filed as active; the % refers to the signal ratio; further: potency means the concentration at half of the fitted maximal effect;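 on activation: HeLa cells with beta-lactamase reporter driven by heat shock elements; series mostly up to about 63 µM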). The procedure, abridged: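 Fluorescence from a cleaved B/G FRET substrate (2.5 h, room temp) reports HSE-driven beta-lactamase in HeLa cells treated 5 h at 37 C with DMSO-dissolved compounds.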
In test [9] the target is Bile acid receptor (Homo sapiens) (UniProt Q96RI1). Briefly: qHTS assay to identify small molecule agonists of the farnesoid-X-receptor (FXR) signaling pathway (AID 743220; active means well fitted activation curve with a large enough effect in the signal ratio in the repeat runs, not every such curve was filed as active; the % refers to the signal ratio; further: potency means the concentration at half of the fitted maximal effect). The procedure, abridged: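 FXR-UAS-bla HEK 293T cells carrying a UAS-driven beta-lactamase reporter were plated for 5 h at 37C/5% CO2, then exposed to DMSO-dissolved Tox21 10K compounds for 16 h at 37C. A LiveBLAzer B/G FRET substrate was loaded for 2 h at room temperature before fluorescence reading.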
Bile acid receptor (Homo sapiens), sequence (Q96RI1 whole entry, looked up): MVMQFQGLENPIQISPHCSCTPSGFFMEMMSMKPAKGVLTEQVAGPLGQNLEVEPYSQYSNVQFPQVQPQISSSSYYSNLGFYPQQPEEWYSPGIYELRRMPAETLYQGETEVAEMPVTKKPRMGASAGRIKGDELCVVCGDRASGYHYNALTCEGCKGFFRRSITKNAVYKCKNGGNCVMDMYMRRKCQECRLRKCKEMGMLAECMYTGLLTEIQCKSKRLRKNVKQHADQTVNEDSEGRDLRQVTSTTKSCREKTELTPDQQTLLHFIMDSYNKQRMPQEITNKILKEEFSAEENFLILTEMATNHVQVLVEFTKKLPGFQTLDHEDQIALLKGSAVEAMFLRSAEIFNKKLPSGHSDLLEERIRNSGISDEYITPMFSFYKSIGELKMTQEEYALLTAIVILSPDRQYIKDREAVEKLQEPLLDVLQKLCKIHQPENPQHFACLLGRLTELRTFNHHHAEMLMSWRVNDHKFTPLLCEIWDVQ

Test [10] has as its target Vitamin D3 receptor (Homo sapiens) (UniProt P11473). Put plainly: qHTS assay to identify small molecule agonists of the vitamin D receptor (VDR) signaling pathway (AID 743222; calls by dose curve; further: potency means the concentration at half of the fitted maximal effect). The procedure, abridged:
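Beta-lactamase reporter readout (LiveBLAzer B/G FRET, 2 h RT) in VDR-bla cells after 16 h compound treatment at 37C, 5% CO2; cells pre-incubated 4 h before pin transfer of DMSO solutions.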

Test [11] in a line: qHTS assay to identify small molecule that activate the aryl hydrocarbon receptor (AhR) signaling pathway - cell viability counter screen (AID 743086).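 Further: HepG2 liver cells carrying the AhR DRE luciferase reporter; series mostly up to about 70 µM; nearly all actives have a fitted effect of over 45% in size.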 The method in brief:
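Cytotoxicity counter screen: CellTiter-Fluor signal (30 min, 37 C) in 4000 HepG2 cells/well carrying the DRE-luciferase reporter, following 24 h compound exposure at 37 C.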

Test [12] has as its target Peroxisome proliferator-activated receptor gamma (Homo sapiens) (UniProt P37231). Briefly: qHTS assay to identify small molecule antagonists of the peroxisome proliferator-activated receptor gamma (PPARg) signaling pathway (AID 743191; calls by dose curve; further: series mostly up to about 63 µM; nearly all actives have a fitted effect of over 30% in size). The procedure, abridged:
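Beta-lactamase reporter under UAS control in HEK293H PPARg-bla cells; compound treatment 17 h at 37C. Read-out: fluorescence intensity after 1 h room-temperature incubation with LiveBLAzer B/G FRET substrate.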

A short description of test [13]: qHTS assay for small molecule agonists of the antioxidant response element (ARE) signaling pathway (AID 743202; active means well fitted activation curve with a large enough effect in the signal ratio in the repeat runs, not every such curve was filed as active; the % refers to the signal ratio; further: potency means the concentration at half of the fitted maximal effect). The method in brief:
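Beta-lactamase reporter activity, read as fluorescence intensity, reflects ARE/Nrf2 pathway induction in HepG2 cells after 16 h compound exposure at 37 C; substrate loading was 2 h at room temperature.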

Test [14] in a line: qHTS assay for small molecule activators of the heat shock response signaling pathway - cell viability counter screen (AID 743209). Further: nearly all actives have a fitted effect of over 50% in size. Further: potency means the concentration at half of the fitted maximal effect. The procedure, abridged: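 HSE-bla HeLa; 1500 cells/well; overnight 37 C, 5% CO2; compound 5 h 37 C; LiveBLAzer B/G substrate 2.5 h RT; CellTiter-Glo 30 min RT; luminescence.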
Test [15] can be described thus: qHTS assay to identify small molecule agonists of the farnesoid-X-receptor (FXR) signaling pathway - cell viability counter screen (AID 743218). Further: nearly all actives have a fitted effect of over 45% in size. The method in brief: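 Luminescence from CellTiter-Glo, read after 30 min at RT, reports viability of GeneBLAzer FXR-UAS-bla HEK 293T cells treated 16 h with compounds in the wells used for the beta-lactamase reporter.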

The target of test [16] is Vitamin D3 receptor (Homo sapiens) (UniProt P11473). Put plainly: qHTS assay to identify small molecule antagonists of the vitamin D receptor (VDR) signaling pathway (AID 743223; active means well fitted inhibition curve with a large enough effect in the signal ratio in the repeat runs, not every such curve was filed as active; the % refers to the signal ratio). The method in brief: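 Beta-lactamase reporter read-out: FRET substrate fluorescence after 2 h at room temperature, following 16 h exposure of VDR-bla cells to test compound plus 3 nM (final) 1alpha,25-dihydroxyvitamin D3 agonist at 37C.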
Vitamin D3 receptor (Homo sapiens), sequence (P11473 whole entry, looked up): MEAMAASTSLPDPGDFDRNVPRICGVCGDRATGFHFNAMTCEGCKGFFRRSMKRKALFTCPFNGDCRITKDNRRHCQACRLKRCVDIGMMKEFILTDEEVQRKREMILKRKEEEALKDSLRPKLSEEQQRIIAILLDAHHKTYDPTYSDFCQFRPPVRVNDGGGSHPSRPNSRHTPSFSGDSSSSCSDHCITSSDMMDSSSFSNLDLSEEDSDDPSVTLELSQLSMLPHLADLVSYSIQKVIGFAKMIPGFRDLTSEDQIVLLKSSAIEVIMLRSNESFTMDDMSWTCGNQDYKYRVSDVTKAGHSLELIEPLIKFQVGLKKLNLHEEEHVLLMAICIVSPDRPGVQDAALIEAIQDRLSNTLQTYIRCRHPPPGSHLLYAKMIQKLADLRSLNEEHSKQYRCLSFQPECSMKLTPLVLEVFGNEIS

The target of test [17] is Peroxisome proliferator-activated receptor delta (Homo sapiens) (UniProt Q03181). Put plainly: qHTS assay to identify small molecule agonists of the peroxisome proliferator-activated receptor delta (PPARd) signaling pathway (AID 743212; calls by dose curve). The method in brief: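 Steps: seed PPARd-bla HEK293H cells; incubate 5 h, 37 C, 5% CO2; add compounds in DMSO; incubate, 37 C; add LiveBLAzer B/G FRET substrate; hold 2 h at room temperature; measure fluorescence.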
Peroxisome proliferator-activated receptor delta (Homo sapiens), sequence (Q03181 whole entry, looked up): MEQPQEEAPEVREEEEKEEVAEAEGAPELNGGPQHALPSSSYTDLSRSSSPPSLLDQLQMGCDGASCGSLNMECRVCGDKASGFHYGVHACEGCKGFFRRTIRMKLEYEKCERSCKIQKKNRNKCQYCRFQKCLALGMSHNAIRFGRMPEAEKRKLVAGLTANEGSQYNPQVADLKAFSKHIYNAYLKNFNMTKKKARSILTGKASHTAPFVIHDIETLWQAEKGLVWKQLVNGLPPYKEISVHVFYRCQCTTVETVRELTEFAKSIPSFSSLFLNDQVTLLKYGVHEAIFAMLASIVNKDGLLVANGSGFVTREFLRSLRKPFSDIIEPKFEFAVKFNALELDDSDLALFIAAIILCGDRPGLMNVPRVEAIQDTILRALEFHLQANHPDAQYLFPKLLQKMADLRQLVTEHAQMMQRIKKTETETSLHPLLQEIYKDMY

For test [18] the target is unchanged. Briefly: qHTS assay to identify small molecule antagonists of the peroxisome proliferator-activated receptor delta (PPARd) signaling pathway (AID 743215; active means well fitted inhibition curve with a large enough effect in the signal ratio in the repeat runs, not every such curve was filed as active; the % refers to the signal ratio;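 further: cells stimulated with agonist L165041 at 300 nM final during compound exposure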; further: potency means the concentration at half of the fitted maximal effect). The method in brief:
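HEK293H GeneBLAzer PPARd UAS-bla reporter cells; cpd + L165041 300 nM final, 17 h 37 C; LiveBLAzer B/G FRET substrate 2 h RT; fluorescence intensity read-out. Antagonist mode.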

Inconclusive results are not listed. Calls of active or inactive are those of the source. Unless noted, the call rests on the fitted dose curve; in most records, active means well fitted curve in the direction sought with a large enough effect in the repeat runs; inconclusive means weak or mixed curves; inactive means no such curve, though single readings can be large; an effect the other way counts as inactive or inconclusive.

Peroxisome proliferator-activated receptor gamma (Homo sapiens), sequence (P37231 whole entry, looked up): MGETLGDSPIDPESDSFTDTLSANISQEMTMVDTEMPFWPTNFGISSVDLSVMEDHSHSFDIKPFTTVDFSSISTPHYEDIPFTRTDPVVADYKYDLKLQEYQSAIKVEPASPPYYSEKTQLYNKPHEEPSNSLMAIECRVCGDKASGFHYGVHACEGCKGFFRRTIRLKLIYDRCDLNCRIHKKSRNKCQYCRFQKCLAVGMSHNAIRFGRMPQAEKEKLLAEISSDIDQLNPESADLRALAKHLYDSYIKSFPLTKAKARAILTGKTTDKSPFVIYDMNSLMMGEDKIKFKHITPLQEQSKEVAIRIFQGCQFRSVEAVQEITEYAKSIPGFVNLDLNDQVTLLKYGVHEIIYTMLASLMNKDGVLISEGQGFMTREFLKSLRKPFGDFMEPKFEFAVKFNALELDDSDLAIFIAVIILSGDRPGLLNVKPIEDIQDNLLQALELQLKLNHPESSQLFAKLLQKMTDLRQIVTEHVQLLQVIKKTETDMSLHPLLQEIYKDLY
Aryl hydrocarbon receptor (Homo sapiens), sequence (P35869 whole entry, looked up): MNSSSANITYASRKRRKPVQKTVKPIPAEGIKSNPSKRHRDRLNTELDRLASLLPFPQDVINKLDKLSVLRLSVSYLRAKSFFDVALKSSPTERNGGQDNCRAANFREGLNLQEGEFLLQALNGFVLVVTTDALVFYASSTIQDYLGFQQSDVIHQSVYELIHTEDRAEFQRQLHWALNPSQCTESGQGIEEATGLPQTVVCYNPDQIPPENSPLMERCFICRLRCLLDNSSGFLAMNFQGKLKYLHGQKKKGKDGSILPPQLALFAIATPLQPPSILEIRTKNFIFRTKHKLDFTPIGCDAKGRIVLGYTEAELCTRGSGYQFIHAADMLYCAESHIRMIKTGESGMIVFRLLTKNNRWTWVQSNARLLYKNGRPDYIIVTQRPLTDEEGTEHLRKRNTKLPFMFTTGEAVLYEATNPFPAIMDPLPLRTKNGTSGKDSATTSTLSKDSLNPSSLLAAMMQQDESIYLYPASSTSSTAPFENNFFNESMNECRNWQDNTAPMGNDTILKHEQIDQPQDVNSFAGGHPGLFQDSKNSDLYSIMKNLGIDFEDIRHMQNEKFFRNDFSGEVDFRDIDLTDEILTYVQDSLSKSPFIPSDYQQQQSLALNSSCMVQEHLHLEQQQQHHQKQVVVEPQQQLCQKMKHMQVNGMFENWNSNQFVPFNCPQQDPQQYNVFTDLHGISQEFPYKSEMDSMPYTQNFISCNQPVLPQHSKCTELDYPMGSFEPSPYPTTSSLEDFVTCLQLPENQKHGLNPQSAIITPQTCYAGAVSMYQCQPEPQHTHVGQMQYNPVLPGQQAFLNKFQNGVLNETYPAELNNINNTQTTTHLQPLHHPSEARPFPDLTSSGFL

Regarding `O=c1cc(-c2ccccc2)oc2cc(O)cc(O)c12`, the Potency in [1] was 12.2 µM (active). The Potency entry in test [2], in test [3], in test [4], in test [5] and in test [6] was “inactive” in each case.

In the case of `COc1ccccc1NC(=O)c1cc2ccccc2cc1O`, the Potency in test [1] was 3.06 µM (active); in test [2], 17.4 µM (active); in [8] it was 50.9 µM (active); in [5], 43.6 µM (active). In addition, in test [7], the Potency result is “inactive”.

For the molecule `COC(=O)c1nc(Cl)c(Cl)nc1N`, the Potency is 26.6 µM (active) in test [2]; 23.7 µM (active) in [3]; 29.8 µM (active) in test [4]; 29.8 µM (active) in test [5]; 29.8 µM (active) in test [9]; 11.9 µM (active) in [10].

In the case of `O=C1NCCN1CCO`, the Potency result in test [11], in test [7], in test [12], in [2], in [13] and in test [3] was “inactive” each time. Also, the Potency result in test [14], in test [8], in test [4], in [15], in test [6] and in test [16] was “inactive” in each case.

As to `Nc1nc2ccc([N+](=O)[O-])cc2s1`, the Potency in test [1] was 32.5 µM (active); in test [13], 9.69 µM (active). Moreover, the Potency result in [3] and in test [6] was “inactive” each time.

Consider `O=C1NC(=O)c2cc([N+](=O)[O-])ccc21`, for which the Potency result in [11], in test [7], in test [2], in test [3], in [14] and in test [8] was “inactive” each time. Also, the Potency entry in test [4], in test [17], in test [5], in test [18], in [15] and in test [6] was “inactive” in each case.

For `C[C@@H](O[C@H]1OCCN(Cc2n[nH]c(=O)[nH]2)[C@H]1c1ccc(F)cc1)c1cc(C(F)(F)F)cc(C(F)(F)F)c1`, the Potency result in [1], in [17] and in test [9] was “inactive” each time. Further, the Potency in test [14] was 29.8 µM (active); in test [4] it was 26.6 µM (active); in test [5], 26.6 µM (active); in test [18], 29.8 µM (active).

On to `CNC(=O)c1cnn(-c2nc(N)c3ncn([C@@H]4O[C@H](CO)[C@@H](O)[C@H]4O)c3n2)c1`, for which the Potency result in test [2], in test [13], in [3], in [14], in test [8] and in test [4] was “inactive” in each case. In addition, the Potency result in test [5], in test [15], in test [6] and in test [10] was “inactive” each time.

Consider `Cc1cc(O)c(C)c(C)c1O`, for which the Potency result in [12], in test [2], in test [3], in test [8], in [4] and in test [17] was “inactive” each time. Besides, the Potency entry in test [5], in [18], in [15] and in [6] was “inactive” throughout. In addition, the Potency in [13] is 23.7 µM (active).

On to `N#[N+]c1ccc2c(S(=O)(=O)[O-])cccc2c1O`, for which the Potency result in test [1], in [7], in test [2], in [13], in test [3] and in test [14] was “inactive” throughout. Further, the Potency result in [8], in test [4], in [5], in [15], in test [10] and in test [16] was “inactive” each time.

For the molecule `CS(=O)(=O)c1ccc(-c2cn3ccccc3n2)cc1`, the Potency result in test [2], in [13], in [17], in [18], in [15] and in [6] was “inactive” in each case. Further, the Potency result in [16] was “inactive”. Moreover, in [4], the Potency was 29.8 µM (active).
